Measurements taken from the supplement of paper PMC13380429.

How the values were obtained:
[1] = system: Vero E6 infected with SARS-CoV-2; assay: morphology score (similarity to uninfected cells); higher = more like uninfected cells; settings: 24 h
[2] = system: Vero E6 infected with SARS-CoV-2; assay: SARS-CoV-2 infection rate relative to infected DMSO; higher = more infection, active = 60 or less; settings: 24 h

Compound | morphology score [1] | SARS-CoV-2 infection rate [2]
CC(C)[C@H](CO)Nc1nc(Nc2cccc(Cl)c2)c2ncn(C(C)C)c2n1 [purvalanol-A] (0.833333 µM) | -0.028 | 109% (inactive)
O=c1sn(-c2cccc3ccccc23)c(=O)n1Cc1ccccc1 [tideglusib] (10 µM) | 0.109 | 108% (inactive)
N#Cc1cc(CN2CCC(Nc3ncnc4sc(Cl)cc34)CC2)ccc1F (10 µM) | -0.299 | 116% (inactive)
O=C(c1ccccc1)C(O)c1ccccc1 (stereo not drawn) [benzoin] (10 µM) | -0.114 | 101% (inactive)
CC(C(=O)O)c1ccc2c(c1)Cc1cccnc1O2 (stereo not drawn) [pranoprofen] (10 µM) | -0.152 | 122% (inactive)
CN[C@@H](C)[C@H](O)c1ccccc1 [ephedrine] (10 µM) | -0.038 | 106% (inactive)
O=Nc1c(O)[nH]c2c(Cl)c(Cl)ccc12 (10 µM) | 0.117 | 93.5% (inactive)
NC[C@@](O)(c1ccc(Cl)cc1)c1ccc(-c2cn[nH]c2)cc1 (10 µM) | 0.174 | 108% (inactive)
CC(C)NC(=O)N1CC[C@H](NC2=Nc3cc(F)ccc3N(CC(F)F)c3ccc(Cl)cc32)C1 (0.833333 µM) | 0.0642 | 89% (inactive)
O=C1Nc2ccc(I)cc2C1=Cc1cc(Br)c(O)c(Br)c1 (10 µM) | 0.384 | 98.5% (inactive)
NCCCC[C@H](NC(=O)[C@@H]1CCCN1C(=O)[C@@H]1CSSC[C@H](N)C(=O)N[C@@H](Cc2ccc(O)cc2)C(=O)N[C@@H](Cc2ccccc2)C(=O)N[C@@H](CCC(N)=O)C(=O)N[C@@H](CC(N)=O)C(=O)N1)C(=O)NCC(N)=O [lypressin] (10 µM) | 0.164 | 91% (inactive)
CCCCC1=NC2(CCCC2)C(=O)N1Cc1ccc(-c2ccccc2-c2nnn[nH]2)cc1 [irbesartan] (10 µM) | 0.0469 | 96.5% (inactive)
CN1CCC(=C2c3ccccc3C=Cc3ccccc32)CC1 [cyproheptadine] (0.833333 µM) | 0.0226 | 102% (inactive)
O=C(O)/C=C/CO [trans-4-hydroxycrotonic-acid] (10 µM) | 0.0958 | 90.5% (inactive)
N=C(NCc1ccc(Cl)cc1)SCCCc1c[nH]cn1 [clobenpropit] (10 µM) | 0.14 | 104% (inactive)
C[C@]12CCC(=O)C=C1C=C[C@@H]1[C@@H]2CC[C@@]2(C)[C@H]1CC[C@@]21CCC(=O)O1 [canrenone] (10 µM) | 0.219 | 94% (inactive)
CCCCCCCC/C=C\CCCCCCCC(=O)N[C@@H](CO)Cc1ccc(O)cc1 (10 µM) | 0.123 | 104% (inactive)
Nc1ccc(C(=O)NCC(=O)O)cc1 [4-aminohippuric-acid] (10 µM) | -0.0582 | 108% (inactive)
C[C@H](Nc1cc(-c2cnn(C)c2)cc(Nc2cnccn2)n1)c1ccc(F)cc1 (0.833333 µM) | -0.112 | 114% (inactive)
CC(C)(O)c1coc(S(=O)(=O)NC(=O)Nc2c3c(cc4c2CCC4)CCC3)c1 (10 µM) | 0.0866 | 93.5% (inactive)
CCCCN(Cc1ccc(C(=O)NO)cc1)C(=O)Nc1ccccc1 [nexturastat-A] (0.833333 µM) | 0.112 | 105% (inactive)
CC(C)(C=O)Cc1cc(C(C)(C)C)c(O)c(C(C)(C)C)c1 (10 µM) | 0.0771 | 94% (inactive)

Compound | morphology score [1] | SARS-CoV-2 infection rate [2]
CCCCOc1cc(CC2CNC(=O)N2)ccc1OC (stereo not drawn) (10 µM) | 0.429 | 86% (inactive)
N#Cc1ccc(N2CCN(C(=O)COc3ccc4[nH]cc(CCN)c4c3)CC2)cc1 [donitriptan] (10 µM) | -0.0047 | 100% (inactive)
CC(C)CC(NC(=O)OCC1c2ccccc2-c2ccccc21)C(=O)O (stereo in doubt) (10 µM) | 0.145 | 96% (inactive)
CCc1ccc(OCc2ccccc2C(=O)Nc2ccc3nc(C)cc(N)c3c2)cc1 (0.833333 µM) | 0.313 | 89% (inactive)
C=C(C)[C@@H]1CC[C@]2(C(=O)O)CC[C@]3(C)[C@H](CC[C@@H]4[C@@]5(C)CC[C@H](O)C(C)(C)[C@@H]5CC[C@]43C)[C@@H]12 [betulinic-acid] (10 µM) | 0.0296 | 108% (inactive)
CCN(C)C(=O)Oc1cccc([C@H](C)N(C)C)c1 [rivastigmine] (10 µM) | 0.136 | 101% (inactive)
NC(=S)N/N=C/c1ccncc1 [perchlozone] (10 µM) | -0.0589 | 114% (inactive)
CC(=O)[O-].CC(=O)[O-].N.NC1CCCCC1.[Cl-].[Cl-].[Pt+4] [satraplatin] (0.833333 µM) | 0.00101 | 104% (inactive)
CCOc1cc(N)c(Cl)cc1C(=O)NCC1CN(Cc2ccc(F)cc2)CCO1 (stereo not drawn) [mosapride] (10 µM) | 0.33 | 89.5% (inactive)
NP(N)(=O)NC(=O)c1ccc(F)cc1 [flurofamide] (10 µM) | 0.21 | 94.5% (inactive)
Cc1cc(-c2ncc(CC(=O)Nc3ccc(-c4cnccn4)cn3)cc2C)ccn1 (10 µM) | -0.0828 | 111% (inactive)
O=C(O)c1ccc(-c2c[nH]c3ncc(-c4ccccc4)cc23)cc1C1CCCC1 (10 µM) | 0.309 | 89.5% (inactive)
C[C@@H](O)[C@H]1C(=O)N2C(C(=O)O)=C(S[C@@H]3CN[C@H](C(=O)N(C)C)C3)[C@H](C)[C@H]12 [meropenem] (10 µM) | 0.0366 | 104% (inactive)
C[C@]12CC[C@H]3[C@@H](CCC4=CC(=O)CC[C@@H]43)[C@@H]1CC[C@@H]2O [Nandrolone] (10 µM) | 0.24 | 89.5% (inactive)
COc1cc(OC2CCN(C)CC2)ccc1Nc1ncc2c(n1)n(C1CCCC1)c(=O)n2C (0.833333 µM) | 0.126 | 98% (inactive)
CC(=O)Nc1ccc(OC(C)=O)cc1 [diacetamate] (10 µM) | 0.116 | 99.5% (inactive)
Cc1cnc(-c2ccccc2C(C)C)nc1NCc1ccc(-n2ccnn2)cc1 (10 µM) | 0.0189 | 101% (inactive)
C=C[C@@](C)(/C=C/c1ccc(O)cc1)CCC=C(C)C [bakuchiol] (10 µM) | -0.328 | 114% (inactive)
c1cc2c(c(N3CCNCC3)c1)OCCO2 [eltoprazine] (10 µM) | 0.0367 | 94.5% (inactive)
COc1cc2c(NC3CCN(C(C)C)CC3)nc(C3CCCCC3)nc2cc1OCCCN1CCCC1 (10 µM) | 0.297 | 22.5% (active)
Cc1ccc(-c2cn3c4c(sc3n2)CCCC4)cc1 [pifithrin-cyclic] (10 µM) | -0.115 | 106% (inactive)
Cc1nc2ccc(NC(=O)Nc3ccnc4cccnc34)cc2o1 (10 µM) | 0.053 | 99.5% (inactive)

Compound | morphology score [1] | SARS-CoV-2 infection rate [2]
Cc1cc(N2CCN([C@@H]3CN[C@H](C(=O)N4CCSC4)C3)CC2)n(-c2ccccc2)n1 [teneligliptin] (10 µM) | 0.062 | 112% (inactive)
COc1cc(C#N)ccc1S(=O)(=O)Nc1ccc2c(c1)cc(C)c(=O)n2C (10 µM) | 0.0143 | 102% (inactive)
COc1ccc2c(c1)c(CC(=O)N1CCOCC1)c(C)n2C(=O)c1ccc(Cl)cc1 (10 µM) | 0.131 | 112% (inactive)
O=C(O)CNC(=O)c1ccccc1I [2-iodohippuric-acid] (10 µM) | -0.111 | 110% (inactive)
c1cn2cc(-c3ccc4cn[nH]c4c3)nc(Nc3ccc(N4CCOCC4)cc3)c2n1 (10 µM) | 0.194 | 104% (inactive)
CCCCCCCCN=c1ccn(CCCCCCCCCCn2ccc(=NCCCCCCCC)cc2)cc1 [octenidine] (0.833333 µM) | -0.0145 | 108% (inactive)
CN(C)CC/C=C1\c2ccccc2CSc2ccccc21 [dosulepin] (10 µM) | 0.188 | 99.5% (inactive)
C/C=C1\NC(=O)[C@H]2CSSCC/C=C/[C@H](CC(=O)N[C@H](C(C)C)C(=O)N2)OC(=O)[C@H](C(C)C)NC1=O [romidepsin] (10 µM) | -0.211 | 114% (inactive)
OC[C@H]1O[C@@H](n2cnc3c(N[C@H]4CCC[C@@H]4O)ncnc32)[C@H](O)[C@@H]1O (10 µM) | 0.227 | 100% (inactive)
CC1(C)CCC[C@]2(C)[C@H]3CC(=O)O[C@]3(C)CC[C@@H]12 [Sclareolide (Norambreinolide)] (10 µM) | 0.184 | 106% (inactive)
NCC(CS(=O)(=O)O)c1ccc(Cl)cc1 (stereo not drawn) [saclofen] (10 µM) | 0.194 | 94.5% (inactive)
O=c1cc(-c2ccccc2)oc2cc(O)cc(O)c12 [chrysin] (10 µM) | 0.175 | 104% (inactive)
Nc1ccc2cc3ccc(N)cc3nc2c1 [proflavine-hemisulfate] (0.833333 µM) | 0.26 | 80.5% (inactive)
C#Cc1cccc(Nc2ncnc3cc(OCCOC)c(OCCO)cc23)c1 (10 µM) | -0.0889 | 116% (inactive)
O=c1[nH]cnc2nc[nH]c12 [hypoxanthine] (10 µM) | 0.0617 | 108% (inactive)
CC(C)(C)NS(=O)(=O)c1cncc(-c2cc(F)c3nc(N)nn3c2)c1 (10 µM) | 0.0263 | 104% (inactive)
COC(=O)Nc1nc2cc(C(=O)c3ccccc3)ccc2[nH]1 [mebendazole] (0.833333 µM) | -0.163 | 102% (inactive)
CC(=O)/N=c1/[nH]c(C)c(-c2ccc(Cl)c(S(=O)(=O)NCCO)c2)s1 (0.833333 µM) | 0.335 | 104% (inactive)
CCOC(=O)NNc1ccc(N(CC)CC(C)O)nn1 (stereo not drawn) [cadralazine] (10 µM) | 0.0865 | 108% (inactive)
C[C@H](Cc1cc2c(c(C(N)=O)c1)N(CCCO)CC2)NCCOc1ccccc1OCC(F)(F)F [silodosin] (10 µM) | -0.144 | 106% (inactive)
